Experimental data as given in PubChem BioAssay AID720607 (Broad Institute, 2013).
Results filed as inconclusive are left out. Active and inactive are the calls of the source.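 How the source made its calls: active means compounds that lower cell viability with a fitted half-maximal potency within a set limit tied to top dose; inconclusive means flat fitted activity from -70 to -30, or unreliable fit; inactive means flat near zero, opposite effect, or weaker potency.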

Assay: cytotoxicity in CCRF-CEM lymphoblastic leukemia cells – cell-based, CellTiter-Glo ATP luminescence, 8/24/48 h, dry powder, HRAS target identification, dose response (AID 720607)
Conditions: CCRF-CEM viability, 8-48 h; for activity change: top conc, at 35 µM, stronger effect = lower value

SMILES | activity change (8 h series) [%] | activity change (24 h series) [%] | activity change, negative = cytotoxicity (at 35 µM (top of the series))
CC(C)(C)OC(=O)NCCOCCOCCOc1ccc(N(C(=O)CCl)C(C(=O)NCCc2ccccc2)c2cccs2)cc1Cl (stereo not drawn) | -88.9 | -98.2 | –
COc1ccc(N(C(=O)CCl)C(C(=O)NCCc2ccccc2)c2cccs2)cc1Cl (stereo not drawn) | -85.7 | -98 | –
Cc1onc(C(=O)N2CCN(C(c3ccncc3)c3ccncc3)CC2)c1[N+](=O)[O-] | -2.67 | -2.69 | -4.38% (inactive)
C#CCCCC(=O)NCCOCCOCCOc1ccc(N(C(=O)CCl)C(C(=O)NCCc2ccccc2)c2cccs2)cc1Cl (stereo not drawn) | -87.7 | -97.5 | –
Cc1onc(C(=O)N2CCN(C(c3ccc(Cl)cc3)c3ccc(Cl)cc3)CC2)c1[N+](=O)[O-] | -63.7 | -96.7 | –
COC(=O)c1ccc([C@@H]2c3[nH]c4ccccc4c3C[C@@H](C(=O)OC)N2C(=O)CCl)cc1 | -77.8 | -98.1 | –
